Results on 4 compounds are retold here after ChEMBL document CHEMBL1201862, “PubChem BioAssay data set” (2004).

The nature of the assay: A High Throughput Confirmatory Assay used to Identify Novel Compounds that Inhibit Mycobacterium Tuberculosis in the absence of Glycerol using Purified and Synthesized Compounds (6). In kind it is functional.
With `CC[N+](C)(CC)CCCCOc1ccc2c(c1)C(=O)c1cc(OCCCC[N+](C)(CC)CC)ccc1-2`, the IC90 was > 2700 nM (active). The figure for `CC(C)/N=c1\cc2n(-c3ccc(Cl)cc3)c3ccccc3nc-2cc1Nc1ccc(Cl)cc1` is > 230 nM (active); for `COc1c(N2CCNC(C)C2)c(F)cc2c(=O)c(C(=O)O)cn(C3CC3)c12` (centres undefined) it is > 170 nM (active); for `CO[C@H]1/C=C/O[C@@]2(C)Oc3c(C)c(O)c4c(O)c(c(C=NN5CCN(C)CC5)c(O)c4c3C2=O)NC(=O)/C(C)=C\C=C\[C@H](C)[C@H](O)[C@@H](C)[C@@H](O)[C@@H](C)[C@H](OC(C)=O)[C@@H]1C` it is > 20 nM (active).
